Test results from the supplement of paper PMC10849652.
Of roughly 7,900 targets only a part is listed; those with a hit were picked by preference. About 0.6% of all pairs of compound and target were hits. Values without a mark were called inactive.

Experiments:
Assay in all cases: log2 fold change, soluble protein after heating vs DMSO (PISA); higher = thermal stabilisation; K562 cells, 10 uM, 30 min; active = over 0.2 and 3.5 SD of the protein, either way, in both replicates (recomputed)
bafetinib = compound: Cc1ccc(NC(=O)c2ccc(CN3CC[C@H](N(C)C)C3)c(C(F)(F)F)c2)cc1Nc1nccc(-c2cncnc2)n1 [bafetinib]
How it was run: (§1)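 K562 cells (2×10^6 cells/mL) were treated with 10 μM compound for 30 min, and aliquots were heated for 3 min over 48°C-58°C. Pooled aliquots were extracted in PBS with 0.5% NP-40 at 4°C, and the supernatant after 21,000xg for 90 min was measured by TMTpro 16plex LC-MS/MS with channel sums equalised. Reported thermal stability, relative to control samples and from duplicates, is a log2 fold change.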

[1] = compound: Cc1cccc(CC(=O)N2CCc3c2ccc(-c2cn(C)c4ncnc(N)c24)c3F)n1
How it was run: as §1

nilotinib = compound: Cc1cn(-c2cc(NC(=O)c3ccc(C)c(Nc4nccc(-c5cccnc5)n4)c3)cc(C(F)(F)F)c2)cn1 [nilotinib]
How it was run: as §1

[2] = compound: Cc1nc(Nc2n[nH]c3c2CN(C(=O)N[C@H](CN(C)C)c2ccccc2)C3(C)C)c2sccc2n1
How it was run: as §1

dasatinib = compound: Cc1nc(Nc2ncc(C(=O)Nc3c(C)cccc3Cl)s2)cc(N2CCN(CCO)CC2)n1 [dasatinib]
How it was run: as §1

[3] = compound: Cc1ncc(-c2ccnc(Nc3ccc(S(C)(=O)=O)cc3)n2)n1C(C)C
How it was run: as §1

[4] = compound: Cn1cc(-c2ccc3c(c2)CCN3C(=O)Cc2cccc(C(F)(F)F)c2)c2c(N)ncnc21
How it was run: as §1

[5] = compound: Cn1cc(-c2ccc3nnc(C(F)(F)c4ccc5ncccc5c4)n3n2)cn1
How it was run: as §1

tipifarnib = compound: Cn1cncc1[C@@](N)(c1ccc(Cl)cc1)c1ccc2c(c1)c(-c1cccc(Cl)c1)cc(=O)n2C [tipifarnib]
How it was run: as §1

mubritinib = compound: FC(F)(F)c1ccc(/C=C/c2nc(COc3ccc(CCCCn4ccnn4)cc3)co2)cc1 [mubritinib]
How it was run: as §1

[6] = compound: NC(=O)Nc1cc(-c2cccc(F)c2)sc1C(=O)N[C@H]1CCCNC1
How it was run: as §1

[7] = compound: NC(=O)c1cnc(N[C@@H]2CCCC[C@@H]2N)nc1Nc1cccc(-n2nccn2)c1
How it was run: as §1

[8] = compound: NC1(c2ccc(-c3nc4ccn5c(=O)[nH]nc5c4cc3-c3ccccc3)cc2)CCC1
How it was run: as §1

[9] = compound: NCC(=O)Nc1ccc(-n2nc(C(F)(F)F)cc2-c2ccc3c(ccc4ccccc43)c2)cc1
How it was run: as §1

entinostat = compound: Nc1ccccc1NC(=O)c1ccc(CNC(=O)OCc2cccnc2)cc1 [entinostat]
How it was run: as §1

vorinostat = compound: O=C(CCCCCCC(=O)Nc1ccccc1)NO [vorinostat]
How it was run: as §1

citarinostat = compound: O=C(CCCCCCNC(=O)c1cnc(N(c2ccccc2)c2ccccc2Cl)nc1)NO [citarinostat]
How it was run: as §1

silmitasertib = compound: O=C(O)c1ccc2c(c1)nc(Nc1cccc(Cl)c1)c1ccncc12 [silmitasertib]
How it was run: as §1

[10] = compound: O=C1NC(=O)C(c2cnc3ccccn23)=C1c1cn2c3c(cc(F)cc13)CN(C(=O)N1CCCCC1)CC2
How it was run: as §1

[11] = compound: c1cc(OCCN2CCCCC2)cc(-c2n[nH]c3ccc(-c4nnc[nH]4)cc23)c1
How it was run: as §1

UniProt Q07960, sequence (Q07960 whole entry, looked up): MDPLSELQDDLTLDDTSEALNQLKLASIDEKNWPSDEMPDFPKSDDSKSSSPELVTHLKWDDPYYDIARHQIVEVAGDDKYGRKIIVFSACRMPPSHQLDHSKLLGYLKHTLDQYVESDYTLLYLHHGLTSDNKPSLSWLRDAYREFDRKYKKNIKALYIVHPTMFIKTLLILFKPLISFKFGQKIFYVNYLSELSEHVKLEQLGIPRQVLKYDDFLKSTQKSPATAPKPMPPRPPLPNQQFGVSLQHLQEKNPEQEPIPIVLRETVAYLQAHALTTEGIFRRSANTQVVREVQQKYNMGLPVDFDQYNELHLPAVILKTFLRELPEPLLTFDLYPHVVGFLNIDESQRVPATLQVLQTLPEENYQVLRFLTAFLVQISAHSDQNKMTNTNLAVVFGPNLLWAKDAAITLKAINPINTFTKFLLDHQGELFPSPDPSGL
UniProt P10398, sequence (P10398 whole entry, looked up): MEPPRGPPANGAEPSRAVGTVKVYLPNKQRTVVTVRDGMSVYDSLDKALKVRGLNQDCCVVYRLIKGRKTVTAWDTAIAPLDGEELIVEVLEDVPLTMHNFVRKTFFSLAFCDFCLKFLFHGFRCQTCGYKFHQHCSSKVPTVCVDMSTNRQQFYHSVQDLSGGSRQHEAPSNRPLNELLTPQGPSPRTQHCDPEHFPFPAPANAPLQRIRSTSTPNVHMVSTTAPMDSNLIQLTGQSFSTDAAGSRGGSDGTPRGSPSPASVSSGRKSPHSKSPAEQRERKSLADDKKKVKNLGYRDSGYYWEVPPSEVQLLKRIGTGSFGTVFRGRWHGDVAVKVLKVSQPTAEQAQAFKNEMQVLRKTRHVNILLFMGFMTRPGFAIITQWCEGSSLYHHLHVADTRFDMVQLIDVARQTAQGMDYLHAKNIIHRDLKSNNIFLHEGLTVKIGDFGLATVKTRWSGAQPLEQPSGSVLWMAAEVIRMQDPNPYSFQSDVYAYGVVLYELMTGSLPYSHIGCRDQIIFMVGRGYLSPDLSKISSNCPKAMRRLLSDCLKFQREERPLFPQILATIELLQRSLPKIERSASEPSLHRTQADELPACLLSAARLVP
UniProt Q9H0E9, sequence (Q9H0E9 whole entry, looked up): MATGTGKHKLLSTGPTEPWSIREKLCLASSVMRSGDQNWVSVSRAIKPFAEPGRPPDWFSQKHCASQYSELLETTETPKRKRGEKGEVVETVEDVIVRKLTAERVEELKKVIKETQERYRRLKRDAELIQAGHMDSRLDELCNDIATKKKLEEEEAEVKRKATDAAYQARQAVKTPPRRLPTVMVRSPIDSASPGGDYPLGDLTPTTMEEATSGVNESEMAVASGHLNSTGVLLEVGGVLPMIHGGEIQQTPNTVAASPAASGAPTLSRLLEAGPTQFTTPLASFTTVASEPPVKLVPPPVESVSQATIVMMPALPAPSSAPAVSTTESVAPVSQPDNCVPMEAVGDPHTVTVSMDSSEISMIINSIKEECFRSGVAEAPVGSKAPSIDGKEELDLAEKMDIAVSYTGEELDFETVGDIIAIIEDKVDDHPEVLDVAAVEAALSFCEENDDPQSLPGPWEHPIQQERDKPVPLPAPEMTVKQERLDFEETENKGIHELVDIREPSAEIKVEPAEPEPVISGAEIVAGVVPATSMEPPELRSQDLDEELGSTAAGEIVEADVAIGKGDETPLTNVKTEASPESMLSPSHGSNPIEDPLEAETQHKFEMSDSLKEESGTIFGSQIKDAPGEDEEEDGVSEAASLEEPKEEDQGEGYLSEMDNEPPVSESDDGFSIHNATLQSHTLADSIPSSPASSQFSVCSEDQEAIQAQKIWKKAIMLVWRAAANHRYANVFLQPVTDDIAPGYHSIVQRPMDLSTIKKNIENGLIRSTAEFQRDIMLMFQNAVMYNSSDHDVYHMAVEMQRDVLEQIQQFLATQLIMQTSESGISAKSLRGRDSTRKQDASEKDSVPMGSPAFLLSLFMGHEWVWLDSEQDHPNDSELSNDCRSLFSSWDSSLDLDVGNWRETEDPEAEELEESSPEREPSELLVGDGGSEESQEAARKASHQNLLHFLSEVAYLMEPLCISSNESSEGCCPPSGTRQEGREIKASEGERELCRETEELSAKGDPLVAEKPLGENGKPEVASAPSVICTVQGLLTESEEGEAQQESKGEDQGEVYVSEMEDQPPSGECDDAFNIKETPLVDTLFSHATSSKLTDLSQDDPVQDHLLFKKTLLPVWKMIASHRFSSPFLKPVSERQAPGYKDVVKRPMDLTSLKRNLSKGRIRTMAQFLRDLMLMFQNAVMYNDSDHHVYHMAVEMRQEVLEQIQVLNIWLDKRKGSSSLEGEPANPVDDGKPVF
UniProt Q53FZ2, sequence (Q53FZ2 whole entry, looked up): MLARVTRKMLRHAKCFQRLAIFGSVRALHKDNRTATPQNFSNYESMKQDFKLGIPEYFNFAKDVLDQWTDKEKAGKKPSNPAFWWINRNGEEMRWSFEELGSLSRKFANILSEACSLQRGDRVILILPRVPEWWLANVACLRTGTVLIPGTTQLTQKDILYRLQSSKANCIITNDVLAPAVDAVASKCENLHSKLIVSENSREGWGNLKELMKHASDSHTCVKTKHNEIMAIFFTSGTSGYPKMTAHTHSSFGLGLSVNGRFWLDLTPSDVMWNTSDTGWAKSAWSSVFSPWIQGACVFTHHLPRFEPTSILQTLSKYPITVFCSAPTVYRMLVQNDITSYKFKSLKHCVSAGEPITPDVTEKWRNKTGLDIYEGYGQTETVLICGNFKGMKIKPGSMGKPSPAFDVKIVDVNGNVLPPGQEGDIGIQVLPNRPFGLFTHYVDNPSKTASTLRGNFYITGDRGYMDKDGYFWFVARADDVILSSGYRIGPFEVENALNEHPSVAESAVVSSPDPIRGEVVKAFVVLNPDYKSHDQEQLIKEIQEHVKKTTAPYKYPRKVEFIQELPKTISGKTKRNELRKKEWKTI
UniProt Q8N6T3, sequence (Q8N6T3 whole entry, looked up): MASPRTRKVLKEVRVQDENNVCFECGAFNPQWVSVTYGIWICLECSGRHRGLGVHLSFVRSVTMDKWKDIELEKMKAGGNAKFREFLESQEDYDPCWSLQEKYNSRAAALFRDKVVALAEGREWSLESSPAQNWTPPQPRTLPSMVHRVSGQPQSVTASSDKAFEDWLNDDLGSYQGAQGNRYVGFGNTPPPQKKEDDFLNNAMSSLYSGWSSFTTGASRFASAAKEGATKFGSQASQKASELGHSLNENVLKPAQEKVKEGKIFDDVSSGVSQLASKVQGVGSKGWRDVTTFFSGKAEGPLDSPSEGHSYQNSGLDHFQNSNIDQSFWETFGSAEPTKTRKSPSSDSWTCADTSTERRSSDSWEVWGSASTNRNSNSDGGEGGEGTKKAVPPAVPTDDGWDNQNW
UniProt Q15057, sequence (Q15057 whole entry, looked up): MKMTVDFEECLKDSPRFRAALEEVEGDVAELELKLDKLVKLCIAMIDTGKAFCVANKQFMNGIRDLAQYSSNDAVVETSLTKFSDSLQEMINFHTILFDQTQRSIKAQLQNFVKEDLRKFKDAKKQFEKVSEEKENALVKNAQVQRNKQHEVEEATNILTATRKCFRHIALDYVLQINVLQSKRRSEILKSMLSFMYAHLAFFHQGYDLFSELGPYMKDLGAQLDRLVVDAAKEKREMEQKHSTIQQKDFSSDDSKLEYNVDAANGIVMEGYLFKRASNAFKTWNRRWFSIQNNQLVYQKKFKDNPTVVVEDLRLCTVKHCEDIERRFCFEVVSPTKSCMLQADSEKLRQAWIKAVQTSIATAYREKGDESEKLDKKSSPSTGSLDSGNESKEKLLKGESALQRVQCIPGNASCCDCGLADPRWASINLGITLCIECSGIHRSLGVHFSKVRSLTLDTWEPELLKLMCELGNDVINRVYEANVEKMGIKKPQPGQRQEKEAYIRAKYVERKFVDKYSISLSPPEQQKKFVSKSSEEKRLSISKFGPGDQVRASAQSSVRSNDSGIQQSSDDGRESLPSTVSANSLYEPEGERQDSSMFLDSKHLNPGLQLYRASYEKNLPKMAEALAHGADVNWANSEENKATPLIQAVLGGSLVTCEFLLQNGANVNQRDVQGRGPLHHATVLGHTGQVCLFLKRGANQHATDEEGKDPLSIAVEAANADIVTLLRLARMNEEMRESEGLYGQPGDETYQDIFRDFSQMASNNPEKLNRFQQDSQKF
UniProt Q8IUR7, sequence (Q8IUR7 whole entry, looked up): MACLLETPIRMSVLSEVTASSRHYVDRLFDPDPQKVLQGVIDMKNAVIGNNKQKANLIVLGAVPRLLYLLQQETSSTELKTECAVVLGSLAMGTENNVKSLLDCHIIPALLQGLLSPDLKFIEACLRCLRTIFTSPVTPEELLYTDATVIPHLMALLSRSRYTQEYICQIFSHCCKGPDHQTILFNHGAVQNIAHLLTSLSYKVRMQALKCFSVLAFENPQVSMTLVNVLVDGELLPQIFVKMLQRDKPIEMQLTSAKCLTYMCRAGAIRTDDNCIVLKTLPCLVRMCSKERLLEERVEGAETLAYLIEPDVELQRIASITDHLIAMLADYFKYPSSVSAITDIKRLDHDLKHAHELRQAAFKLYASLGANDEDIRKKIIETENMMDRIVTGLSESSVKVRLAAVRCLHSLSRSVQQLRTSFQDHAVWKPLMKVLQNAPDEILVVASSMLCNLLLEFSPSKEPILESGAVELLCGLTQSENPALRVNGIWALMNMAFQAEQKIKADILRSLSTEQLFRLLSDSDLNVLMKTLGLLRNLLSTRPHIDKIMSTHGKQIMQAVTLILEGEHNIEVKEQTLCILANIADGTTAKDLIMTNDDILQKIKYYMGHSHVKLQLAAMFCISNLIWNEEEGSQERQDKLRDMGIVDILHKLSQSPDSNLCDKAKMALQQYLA
UniProt Q9Y3D8, sequence (Q9Y3D8 whole entry, looked up): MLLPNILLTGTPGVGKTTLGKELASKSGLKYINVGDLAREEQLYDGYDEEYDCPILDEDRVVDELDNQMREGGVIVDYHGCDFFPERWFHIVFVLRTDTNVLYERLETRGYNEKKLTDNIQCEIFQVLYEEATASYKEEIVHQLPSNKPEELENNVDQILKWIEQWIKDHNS

Target	log2 fold change (bafetinib)	log2 fold change [1]	log2 fold change (nilotinib)	log2 fold change [2]	log2 fold change (dasatinib)	log2 fold change [3]	log2 fold change [4]	log2 fold change [5]	log2 fold change (tipifarnib)	log2 fold change (mubritinib)	log2 fold change [6]	log2 fold change [7]	log2 fold change [8]	log2 fold change [9]	log2 fold change (entinostat)	log2 fold change (vorinostat)	log2 fold change (citarinostat)	log2 fold change (silmitasertib)	log2 fold change [10]	log2 fold change [11]
ABCB6 (UniProt Q9NP58)	-0.035	0.014	0.022	0.032	-0.001	0.024	0	-0.025	0.005	0.001	0.005	-0.111	-0.456 (active)	-0.015	-0.011	0.044	0.063	0.018	-0.047	-0.021
AIFM2 (UniProt Q9BRQ8)	0.008	-0.129	0.067	0.023	0.046	-0.043	0.081	0.032	0.199	0.025	0.016	-0.019	0.034	-0.02	-0.01	-0.053	0.046	0.03	0.047	-0.034
ARHGAP1 (UniProt Q07960)	0.001	0.016	-0.019	-0.056	-0.101	0.007	-0.025	-0.008	-0.069	0.01	-0.068	-0.048	-0.003	-0.051	0.016	0.012	0.009	0.014	-0.024	-0.093
AK6 (UniProt Q9Y3D8)	0.021	-0.018	-0.141	-0.143	-0.288	-0.015	0	0.025	-0.144	-0.114	-0.034	-0.072	-0.043	-0.138	0.145	0.074	0.103	0.058	-0.051	-0.009
ACSM3 (UniProt Q53FZ2)	0.009	-0.061	-0.015	0.002	-0.185	0.028	0.012	0.128	0.002	-0.343 (active)	0.017	0	0.021	-0.125	0.009	0.122	0.122	0.06	-0.134	-0.094
ACAP2 (UniProt Q15057)	0.093	0.052	-0.006	-0.05	-0.04	0.051	-0.073	-0.051	-0.097	0.016	-0.016	-0.075	0.026	-0.035	0.005	0	0.029	-0.007	-0.078	0.045
APLP2 (UniProt Q06481)	0.054	-0.063	0.156	-0.144	0.118	0.052	-0.007	-0.164	-0.01	-0.011	-0.13	-0.021	0.036	0.054	-0.063	-0.035	0.02	0	0.074	0.046
BMP2K (UniProt Q9NSY1)	0.037	-0.107	-0.067	0.534 (active)	0	0.34	-0.016	-0.036	0.016	-0.042	0.297	0.076	0.035	-0.007	-0.037	-0.078	-0.053	0.031	0.291	0.241
ATG9A (UniProt Q7Z3C6)	-0.048	-0.013	-0.04	-0.108	-0.046	-0.014	0.06	-0.022	0.168	0.042	0.019	0	-0.262	0.038	0.008	0.061	0.059	-0.023	0.019	-0.013
AGPAT1 (UniProt Q99943)	-0.036	0.012	-0.035	0.016	-0.033	-0.063	0.033	-0.006	0.027	0.014	0.013	-0.022	0.018	-0.012	-0.033	-0.03	0.088	-0.007	-0.067	-0.002
ATL2 (UniProt Q8NHH9)	0.026	0.034	0.081	-0.008	-0.129	0.031	0.083	0.18	-0.014	0.104	-0.021	-0.03	-0.165	-0.094	-0.025	0.017	-0.023	-0.004	-0.025	-0.058
BRD8 (UniProt Q9H0E9)	-0.032	-0.072	-0.01	-0.055	0.057	-0.019	0.018	-0.028	0.054	0.011	0.008	-0.107	0.038	-0.014	-0.041	-0.125	-0.12	0.038	0.022	-0.059
ADD3 (UniProt Q9UEY8)	0.008	-0.008	0.031	-0.004	0.072	-0.096	0.028	-0.016	0.009	0.038	0.03	-0.014	0.047	-0.001	-0.051	-0.01	-0.015	0.001	-0.037	-0.024
ARMC8 (UniProt Q8IUR7)	0.021	-0.026	-0.036	0.038	-0.082	-0.008	-0.019	-0.112	0.007	-0.053	-0.044	0.017	-0.087	0.002	-0.031	-0.031	0.057	0.058	0.026	-0.028
ARAF (UniProt P10398)	-0.015	0.01	-0.021	-0.236 (active)	-0.031	0.009	0.007	-0.003	0.144	-0.092	-0.059	0.196	-0.119	0.011	0.062	0.055	0.098	0.048	0.017	-0.096
ARFGAP1 (UniProt Q8N6T3)	-0.041	-0.009	-0.015	-0.193	-0.097	-0.004	-0.003	0.008	-0.036	-0.022	-0.036	-0.033	-0.073	-0.052	0.041	0.006	0.056	0.063	-0.092	0.035
